# Measurements published in PubChem BioAssay (Tox21).
# Inconclusive results are not listed. Unmarked numbers belong to inactive results. Activity calls are given as the source filed them. Calls follow the shape of the dose curve; as a rule, active = well fitted cell-killing curve with a large enough effect in the repeat runs; inconclusive = weak or mixed curves; inactive = no such curve, though single readings can be large or run the other way. Positions of bridges follow the written chain, without caps; N, C: chain ends. Non-standard residues stand in square brackets, D forms with d. Residues, ends and D or L forms follow the SMILES beside them. *: point of attachment. X2 = CC[C@H](C)CCCCC(=O)*; Dab = NCC[C@H](N)C(=O)O
# Test: qHTS assay to identify small molecule antagonists of the androgen receptor (AR) signaling pathway - cell viability counter screen (AID 743033; also: nearly all actives have a fitted effect of over 45% in size)
# Settings: AR-bla HEK293 viability, CellTiter-Glo luminescence, 16 h; series mostly up to 58.5 µM; activity change, negative = cytotoxicity: at the top concentration
# Source text: National Center for Advancing Translational Sciences [NCATS]
# NIH Chemical Genomics Center [NCGC]
# U.S. Environmental Protection Agency [EPA]
# National Institutes of Environmental Health Sciences [NIEHS]
# National Toxicology Program [NTP]
# U.S. Food and Drug Administration [FDA]
# Androgen receptor (AR), a nuclear hormone receptor, plays a critical role in AR-dependent prostate cancer and other androgen related diseases. Endocrine disrupting chemicals (EDCs) and their interactions with steroid hormone receptors like AR may cause disruption of normal endocrine function as well as interfere with metabolic homeostasis, reproduction, developmental and behavioral functions. To identify the compounds that inhibit AR signaling, GeneBLAzer AR-UAS-bla-GripTite cell line (Invitrogen, Carlsbad, CA, USA) containing a beta-lactamase reporter gene under control of an Upstream Activator Sequence (UAS) stably integrated into HEK293 cells was used to screen the Tox21 10K compound library. The cytotoxicity of the Tox21 compound library against the AR-bla cell line was tested in parallel by measuring the cell viability using CellTiter-Glo assay in the same wells.
# Tox21 Assay Protocol Summary:
# AR-bla cells were dispensed at 2,000 cells/5 uL of assay medium per well into black wall/clear-bottom 1536-well plates using a Multidrop Combi (ThermoFisher Scientific, Waltham, MA) dispenser. After the assay plates were incubated at a 37C and 5% CO2 for 4 hr, 23 nL of compounds dissolved in DMSO, positive controls or DMSO only was transferred to the assay plate by a Pintool station (Kalypsys, San Diego, CA), followed by addition of 1 uL of agonist (R1881) in culture medium using a Bioraptr Flying Reagent Dispenser (FRD) workstation (Beckman Coulter, Indianapolis, IN, USA). The plates were incubated at a 37C and 5% CO2 for 16 h. After 1 uL of LiveBLAzerTM B/G FRET substrate was added using a Bioraptr FRD, the plates were incubated at room temperature for 2 h and fluorescence intensity was measured by an Envision plate reader (PerkinElmer, Shelton, CT). For cell viability readout that measures cytotoxicity, 4 ul/well of CellTiter-Glo reagent was added into the assay plates using a Bioraptr FRD. After 30 min incubation at room temperature, the luminescence intensity in the plates was measured using a ViewLux (PerkinElmer) plate reader.
# % is scaled to controls: 0 for no effect and ±100 for the full control effect; potency is read from the fitted curve at half-maximal effect.
Compound,"activity change, negative = cytotoxicity",Potency
O.O=C([O-])CC([S-])C(=O)[O-].[Au+].[Na+].[Na+] (stereo not given),1.3%,
CC1(C)[C@@H]2CC[C@@]1(C)[C@H](OC(=O)CSC#N)C2,13.2%,
CC(C)CCCC(C)NC(C)C (stereo not given),0.799%,
[O]=[Bi][O]C(=O)[O][Bi]=[O],-26%,
C=C1c2c(Cl)ccc(O)c2C(O)=C2C(=O)[C@]3(O)C(O)=C(C(N)=O)C(=O)[C@@H](N(C)C)[C@@H]3[C@@H](O)[C@H]12,-16.7% [at 27 µM],
CO/N=C(\C(=O)N[C@@H]1C(=O)N2C(C(=O)OCOC(=O)C(C)(C)C)=C(/C=C\c3scnc3C)CS[C@H]12)c1csc(N)n1,4.71%,
C#C[C@]1(O)CC[C@H]2[C@@H]3CCC4=CCCC[C@@H]4[C@H]3C(=C)C[C@@]21CC,1.53%,
CCOC(=O)CCC(=O)O[C@H]1[C@H](O[C@@H]2[C@@H](C)[C@H](O[C@H]3C[C@@](C)(OC)[C@@H](O)[C@H](C)O3)[C@@H](C)C(=O)O[C@H](CC)[C@@](C)(O)[C@H](O)[C@@H](C)C(=O)[C@H](C)C[C@@]2(C)O)O[C@H](C)C[C@@H]1N(C)C,2.18%,
O=C(O)CO.[NH2-].[NH2-].[Pt+2],16.6%,
COc1cc(C)c(/C=C/C(C)=C/C=C/C(C)=C/C(=O)O)c(C)c1C,-25.3%,
CCCCC(F)(F)[C@@]1(O)CC[C@H]2[C@@H](CC(=O)[C@@H]2CCCCCCC(=O)O)O1,8.19%,
CC(C)(S)[C@@H](N)C(=O)O,2.49%,
COc1ccc(CCNC[C@H](O)c2ccc(O)cc2)cc1OC,-0.311%,
CN(C)CCOc1ccccc1Cc1ccccc1 (tested in a mixture with another compound),4.62%,
O=C(Nc1ccc(O)cc1)c1ccccc1O,6.37%,
Cc1cccc(C)c1Nc1ncccc1C(=O)O,1.44%,
CC[C@H](C)CCCCC(=O)N[C@@H](CCN)C(=O)N[C@H](C(=O)N[C@@H](CCN)C(=O)N[C@H]1CCNC(=O)[C@H]([C@@H](C)O)NC(=O)[C@H](CCN)NC(=O)[C@H](CCN)NC(=O)[C@H](CC(C)C)NC(=O)[C@@H](CC(C)C)NC(=O)[C@H](CCN)NC1=O)[C@@H](C)O (X2-[Dab]T[Dab][Dab][Dab][dL]L[Dab][Dab]T; lactam 4-C),0.8%,
COc1ccc(C2NC(=S)N3C(c4ccc(OC)c(OC)c4)NC(=S)N23)cc1OC (stereo not given),,239 nM (active)
CC(=O)Nc1ccc(NC(=S)NC(=O)c2ccc(C(C)(C)C)cc2)cc1,1.14%,
CC(C)N1CCN(c2ccc(OC[C@H]3CO[C@](Cn4cncn4)(c4ccc(Cl)cc4Cl)O3)cc2)CC1,-27.9% [at 27 µM],

Compound,"activity change, negative = cytotoxicity",Potency
CC(C)CCC[C@@H](C)[C@H]1CC(=O)C2=C3CC[C@H]4C[C@@H](O)CC[C@]4(C)[C@H]3CC[C@@]21C,-12%,
O=C(Cn1c(=O)sc2ccc(Cl)cc21)N1CCN(CCO)CC1,6.6%,
CC[C@@H](C(=O)[C@@H](C)[C@@H](O)[C@H](C)[C@@H]1O[C@@H]([C@@H](CC)C(=O)O)CC[C@@H]1C)[C@H]1O[C@]2(C=C[C@@H](O)[C@]3(CC[C@@](C)([C@H]4CC[C@](O)(CC)[C@H](C)O4)O3)O2)[C@H](C)C[C@@H]1C,,1510 nM (active)
C=C[C@]1(C)C[C@@H](OC(=O)CO)[C@]2(C)[C@H](C)CC[C@]3(CCC(=O)[C@H]32)[C@@H](C)[C@@H]1O,-7.78%,
CC(C(=O)O)c1ccc(N2Cc3ccccc3C2=O)cc1 (stereo not given),-26%,
CCSc1ccc2c(c1)N(CCCN1CCN(C)CC1)c1ccccc1S2,-23% [at 27 µM],
CN1CCC(CN2c3ccccc3Sc3ccccc32)C1 (stereo not given),-25.3%,
CN(C)C(=O)CCSC(SCCC(=O)O)c1cccc(/C=C/c2ccc3ccc(Cl)cc3n2)c1 (stereo not given),-28.4%,
O=C(O[C@H]1CN2CCC1CC2)N1CCc2ccccc2[C@@H]1c1ccccc1,-21.4%,
CCC(Cc1c(I)cc(I)c(O)c1I)C(=O)O (stereo not given),-15.2%,
CO[C@@H]1[C@@H](O[C@@H]2O[C@H](C)[C@@H](O[C@H]3C[C@@](C)(O)[C@@H](OC(=O)CC(C)C)[C@H](C)O3)[C@H](N(C)C)[C@H]2O)[C@@H](CC=O)C[C@@H](C)[C@@H](O)/C=C/C=C/C[C@@H](C)OC(=O)C[C@H]1O,,inactive
NCCC(=O)[N-][C@@H](Cc1cnc[nH]1)C(=O)O.[Zn],7.71%,
C[C@@H]1C/C=C/C=C/C=C/C=C/[C@H](O[C@@H]2O[C@H](C)[C@@H](O)[C@H](N)[C@@H]2O)C[C@@H]2O[C@](O)(C[C@@H](O)C[C@H]3O[C@@H]3/C=C/C(=O)O1)C[C@H](O)[C@H]2C(=O)O,3.81%,
CC(C)NCC(O)COc1ccccc1-n1cccc1 (stereo not given),1.85%,
O=C(CO)[C@@H](O)[C@H](O)[C@@H](O)C(=O)O,0.52%,
CO[C@H]1C[C@H](O[C@H]2[C@H](C)O[C@@H](O[C@@H]3/C(C)=C/C[C@@H]4C[C@@H](C[C@]5(C=C[C@H](C)[C@@H](C6CCCCC6)O5)O4)OC(=O)[C@@H]4C=C(C)[C@@H](O)[C@H]5OC/C(=C\C=C\[C@@H]3C)[C@]54O)C[C@@H]2OC)O[C@@H](C)[C@@H]1O,-4.63%,
CCCC(=O)O[C@]1(C(=O)COC(=O)CC)[C@@H](C)C[C@H]2[C@@H]3CCC4=CC(=O)C=C[C@]4(C)[C@@]3(F)[C@@H](O)C[C@@]21C,-2.5%,
CCC(C)C(C(=O)OCC[N+](C)(CC)CC)c1ccccc1 (stereo not given),-1.21%,
O=C(O)c1nc(=O)[nH]c(=O)[nH]1,7.92%,
CCCCCCCCCCCC(=O)N(CCO)CCO,-0.0676%,
